Laboratory results from PubChem BioAssay (Tox21).
Records with an inconclusive call do not appear. Calls of active or inactive are those of the source. Calls follow the shape of the full dose curve.

Columns and labels:
[1] = target: Acetylcholinesterase (Homo sapiens) (UniProt P22303); assay: Acetylcholinesterase (AChE) small molecule antagonists: colormetric cell-based qHTS assay (AID 1347395); also: nearly all actives have a fitted effect of over 30% in size
Outline: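 AChE inhibition read colorimetrically via DTNB–thiocholine in SH-SY5Y cells. Compound 30 min, substrate 90 min, both 37 C.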

[2] = target: Acetylcholinesterase (Homo sapiens) (UniProt P22303); assay: Acetylcholinesterase (AChE) small molecule antagonists: enzyme-based qHTS assay (AID 1347397); conditions: Potency: AChE enzyme activity inhibition; outcome: AChE enzyme activity inhibition; also: nearly all actives have a fitted effect of over 55% in size
Outline: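 Enzyme inhibition was scored from DTNB-detected thiocholine formed by recombinant human AChE acting on acetylthiocholine. The 30 min compound preincubation and 10 min substrate reaction were both run at room temperature, with DMSO as vehicle control.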

[3] = target: Acetylcholinesterase (Homo sapiens) (UniProt P22303); assay: Acetylcholinesterase (AChE) small molecule antagonists: fluorescence cell-based qHTS assay (AID 1347398); conditions: Potency: AChE activity; outcome: AChE activity; also: nearly all actives have a fitted effect of over 50% in size
Outline: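 Endogenous acetylcholinesterase of SH-SY5Y neuroblastoma cells is measured in situ. After overnight attachment and 30 min compound exposure, cells receive acetylthiocholine and Thiolite Green; fluorescence is read after 40 min at room temperature.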

[4] = target: Acetylcholinesterase (Homo sapiens) (UniProt P22303); assay: Acetylcholinesterase (AChE) small molecule antagonists: enzyme-based qHTS assay with human liver microsomes (AID 1347399); conditions: Potency: qHTS inhibition; outcome: qHTS inhibition; also: nearly all actives have a fitted effect of over 60% in size
Outline: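 Recombinant human AChE (50 mU/mL in the enzyme mix) and human liver microsomes (0.25 mg/mL final) were preincubated with compound and NADPH (0.25 mg/mL final) for 30 min at 37 C. Acetylthiocholine/DTNB was then added; thiocholine was read colorimetrically after 10 min at room temperature.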
% is scaled to controls: 0 for no effect and ±100 for the full control effect.

Sequence of Acetylcholinesterase (Homo sapiens) (P22303 whole entry, looked up): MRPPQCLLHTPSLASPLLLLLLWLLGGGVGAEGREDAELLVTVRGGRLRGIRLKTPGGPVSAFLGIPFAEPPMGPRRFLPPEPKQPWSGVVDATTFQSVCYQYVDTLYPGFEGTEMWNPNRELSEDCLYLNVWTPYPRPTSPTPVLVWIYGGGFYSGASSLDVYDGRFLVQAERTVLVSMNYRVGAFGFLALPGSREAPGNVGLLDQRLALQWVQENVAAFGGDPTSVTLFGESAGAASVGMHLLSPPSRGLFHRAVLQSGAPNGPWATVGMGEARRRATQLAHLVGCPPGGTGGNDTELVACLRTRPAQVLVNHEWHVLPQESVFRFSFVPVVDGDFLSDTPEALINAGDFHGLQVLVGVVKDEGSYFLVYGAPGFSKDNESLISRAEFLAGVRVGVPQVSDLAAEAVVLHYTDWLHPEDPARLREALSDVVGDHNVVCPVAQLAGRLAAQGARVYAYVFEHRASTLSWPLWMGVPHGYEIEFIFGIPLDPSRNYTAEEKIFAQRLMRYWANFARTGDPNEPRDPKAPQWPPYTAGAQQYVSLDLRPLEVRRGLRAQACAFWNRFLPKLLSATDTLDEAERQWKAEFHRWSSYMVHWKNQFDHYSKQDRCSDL

N=C1N=C(N)c2ccccc21
inactive: Potency [1] | Potency [2] | Potency [3] | Potency [4]

CCCCCCCCCCCBr
inactive: Potency [1] | Potency [2] | Potency [3] | Potency [4]

CCOC(=O)C(=O)OCC
inactive: Potency [1] | Potency [2] | Potency [3] | Potency [4]

CCC(=O)OC/C=C(\C)CCC=C(C)C
inactive: Potency [1] | Potency [2] | Potency [3] | Potency [4]

C1COC1
inactive: Potency [1] | Potency [2] | Potency [3] | Potency [4]

CC(C)=CCCC(C)O (stereo unspecified)
inactive: Potency [1] | Potency [2] | Potency [3] | Potency [4]

COc1ccc(COC=O)cc1
inactive: Potency [1] | Potency [2] | Potency [3] | Potency [4]

CCCC(=O)OC/C=C(\C)CCC=C(C)C
inactive: Potency [1] | Potency [2] | Potency [3] | Potency [4]

CCCCCOC(=O)CCCCC
inactive: Potency [1] | Potency [2] | Potency [3] | Potency [4]

C=CCn1c(=O)n(CC=C)c(=O)n(CC=C)c1=O
inactive: Potency [1] | Potency [2] | Potency [3] | Potency [4]

CCCCNCCCC
inactive: Potency [1] | Potency [2] | Potency [3] | Potency [4]

C=CC(=O)[O-].C=CC(=O)[O-].[Zn+2]
inactive: Potency [1] | Potency [2] | Potency [3] | Potency [4]

Cc1ccc(OC(=O)c2ccccc2O)cc1
inactive: Potency [1] | Potency [2] | Potency [3] | Potency [4]

[O-][n+]1cccc(CO)c1
inactive: Potency [1] | Potency [2] | Potency [3] | Potency [4]

CCCN(CCC)c1c([N+](=O)[O-])cc(C(F)(F)F)c(N)c1[N+](=O)[O-]
inactive: Potency [1] | Potency [2] | Potency [3] | Potency [4]

CCC(C)S (stereo unspecified)
inactive: activity, negative = inhibition [1] 1.56% [at 4.07 µM] | activity change, negative = inhibition [2] 0.922% [at 4.07 µM] | activity change, negative = inhibition [3] 4.18% [at 3.98 µM] | activity change, negative = inhibition [4] -0.581% [at 4.07 µM]

Cc1ncc([N+](=O)[O-])n1CC(C)O (stereo unspecified)
inactive: Potency [1] | Potency [2] | Potency [3] | Potency [4]

CC/C=C\CCCCCCCCCCOC(C)=O
inactive: Potency [1] | Potency [2] | Potency [3] | Potency [4]

NC1CCN(c2nc3c(cc2F)c(=O)c(C(=O)O)cn3-c2ccc(F)cc2F)C1 (stereo unspecified)
inactive: Potency [1] | Potency [2] | Potency [3] | Potency [4]

CCCCCCCC/C=C/CCCOC(C)=O
inactive: Potency [1] | Potency [2] | Potency [3] | Potency [4]

CCC(C)c1ccccc1 (stereo unspecified)
inactive: Potency [1] | Potency [2] | Potency [3] | Potency [4]

CSSc1ccoc1C
inactive: Potency [1] | Potency [2] | Potency [3] | Potency [4]

Cc1cc(C)c(C=O)c(C)c1
inactive: Potency [1] | Potency [2] | Potency [3] | Potency [4]

CCCCCCCCOC(=O)CCCCCCCCC(=O)OCCCCCCCC
inactive: Potency [1] | Potency [2] | Potency [3] | Potency [4]

C=C(C)c1ccccc1
inactive: Potency [1] | Potency [2] | Potency [3] | Potency [4]

COC(=O)C(C)=O
inactive: Potency [1] | Potency [2] | Potency [3] | Potency [4]

CCCC(=O)OCC
inactive: Potency [1] | Potency [2] | Potency [3] | Potency [4]

CCN(CC)CCOC(=O)C1(c2ccccc2)CCCC1
inactive: Potency [1] | Potency [2] | Potency [3] | Potency [4]

CCCCOC(=O)C(C)O (stereo unspecified)
inactive: Potency [1] | Potency [2] | Potency [3] | Potency [4]

O=C(Oc1cccc2cccnc12)c1ccccc1
inactive: Potency [1] | Potency [2] | Potency [3] | Potency [4]

CCCCOc1ccc(OCCCN2CCOCC2)cc1
inactive: Potency [1] | Potency [2] | Potency [3] | Potency [4]

CS(C)=O
inactive: Potency [1] | Potency [2] | Potency [3] | Potency [4]

CCOC(=O)C1=NN(c2ccc(Cl)cc2Cl)C(C)(C(=O)OCC)C1 (stereo unspecified)
inactive: Potency [1] | Potency [2] | Potency [3] | Potency [4]

C=CCOCC(O)CS(=O)(=O)O (stereo unspecified)
inactive: Potency [1] | Potency [2] | Potency [3] | Potency [4]

C=C(C)C(=O)OC
inactive: Potency [1] | Potency [2] | Potency [3] | Potency [4]

NS(=O)(=O)c1cc(C(=O)NN2C[C@H]3[C@H]4CCC(C4)[C@H]3C2)ccc1Cl
inactive: Potency [1] | Potency [2] | Potency [3] | Potency [4]

CCCCCCCCCI
inactive: Potency [1] | Potency [2] | Potency [3] | Potency [4]

CCCCCCCC/C=C\CCCCCCCC(=O)OCCO
inactive: Potency [1] | Potency [2] | Potency [3] | Potency [4]

NCCCNCCSP(=O)(O)O
inactive: activity, negative = inhibition [1] 2.88% [at 10.5 µM] | activity change, negative = inhibition [2] -0.97% [at 10.5 µM] | activity change, negative = inhibition [3] 1.49% [at 10.5 µM] | activity change, negative = inhibition [4] 5.32% [at 10.5 µM]

CCn1c(=O)c2c(nc(/C=C/c3ccc(OC)c(OC)c3)n2C)n(CC)c1=O
inactive: Potency [1] | Potency [2] | Potency [3] | Potency [4]

Cc1ccc(NC(N)=O)cc1
inactive: Potency [1] | Potency [2] | Potency [3] | Potency [4]

CC/C=C\C/C=C\C/C=C\CCCCCCCC(=O)OC
inactive: Potency [1] | Potency [2] | Potency [3] | Potency [4]

O=CCCc1ccccc1
inactive: Potency [1] | Potency [2] | Potency [3] | Potency [4]

CCOC(=O)CCc1ccccc1
inactive: Potency [1] | Potency [2] | Potency [3] | Potency [4]
